Compound activity from PubChem BioAssay.
Hits are enriched below; roughly 12% of the tested compounds scored in any of these assays.
PLK1 PBD inh: qHTS for Inhibitors of PLK1-PDB (polo-like kinase 1 - polo-box domain): Primary Screen. Serine/threonine-protein kinase PLK1 (Homo sapiens), P53350. Potency, µM, without a hit: max response, negative = inhibition, most hits filed as inhibitors. Plk1 PBD binding of FITC phosphopeptide, fluorescence polarization. AID 720504, 2013. 360,000 compounds, 2.8% hits; further: series mostly up to about 57 µM; nearly all actives have a fitted effect of over 65% in size
Gal4-VP16 FLuc: VP16 counterscreen qHTS for inhibitors of ROR gamma transcriptional activity | Drosophila S2 Gal4-VP16 UAS-luciferase, luminescence, 20 h | Potency, µM (doses to about 53.6 µM), for the others: top-dose activity, negative = inhibition, most hits filed as inhibitors | 310,000 compounds, 3.5% hits | AID 2546, 2010;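 further: Gal4-VP16 expression switched on by copper sulfate through the metallothionein promoter; nearly all actives have a fitted effect of over 50% in size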
ALDH1A1 block: qHTS Assay for Inhibitors of Aldehyde Dehydrogenase 1 (ALDH1A1); Aldehyde dehydrogenase 1A1 (Homo sapiens), P00352; Purified ALDH1A1, NADH fluorescence, propionaldehyde substrate; Potency, µM (doses to about 75.3 µM), for inactives: top-dose activity, negative = inhibition, actives largely listed as inhibitors; 220,000 compounds, 7.3% hits; AID 1030, 2008; active means well fitted inhibition curve with a large enough effect, not every such curve was filed as active; inconclusive means small, poorly fitted or top-dose-only effect, or another doubt; inactive means no such curve, though single readings can be large or run the other way;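 further: plate controls were no enzyme wells and a reference inhibitor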
Sfp inh: qHTS Assay for Inhibitors of Bacillus subtilis Sfp phosphopantetheinyl transferase (PPTase); Biochemical Sfp PPTase activity, qHTS; Potency, µM, for the others: largest response in the series, negative = inhibition, usual class: inhibitors; AID 1490, 2009; 310,000 compounds, 3.5% hits;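 further: the enzyme is Sfp with the accession as filed and its product quenches rhodamine fluorescence; 0% = enzyme reaction without inhibitor and -100% = no enzyme wells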
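Reaction rates are the 30-min fluorescence difference (ex 525, em 598 nm) in wells containing 15 nM Sfp, 5 uM rhodamine-CoA and 12.5 uM BHQ-2-YbbR at pH 7.6 with 10 mM MgCl2.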
RORgamma inh: qHTS for inhibitors of ROR gamma transcriptional activity; Drosophila S2 Gal4-RORgamma UAS-luciferase reporter, 20 h; Potency, µM (top dose mostly 53.6 µM), without a hit: at the highest dose activity change, negative = inhibition, hits mostly inhibitors; 310,000 compounds, 5.4% hits; AID 2551, 2010; further: nearly all actives have a fitted effect of over 60% in size
Target sequence (P51450 whole entry, looked up, the tested form may be a part): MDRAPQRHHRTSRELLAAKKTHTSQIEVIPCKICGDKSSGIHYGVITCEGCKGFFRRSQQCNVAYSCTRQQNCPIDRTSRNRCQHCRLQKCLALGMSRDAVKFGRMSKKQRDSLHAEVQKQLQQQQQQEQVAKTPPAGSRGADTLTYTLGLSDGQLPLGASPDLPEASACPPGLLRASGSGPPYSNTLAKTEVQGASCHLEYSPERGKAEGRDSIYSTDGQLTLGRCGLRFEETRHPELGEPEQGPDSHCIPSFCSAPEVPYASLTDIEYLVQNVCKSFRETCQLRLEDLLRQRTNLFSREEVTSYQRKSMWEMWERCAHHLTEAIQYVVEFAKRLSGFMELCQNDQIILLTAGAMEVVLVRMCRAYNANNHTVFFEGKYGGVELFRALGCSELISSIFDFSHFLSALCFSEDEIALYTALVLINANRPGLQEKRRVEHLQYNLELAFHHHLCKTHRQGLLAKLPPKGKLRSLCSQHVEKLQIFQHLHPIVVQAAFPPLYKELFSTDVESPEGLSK
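ROR gamma transcriptional activity was tracked as Gal4-UAS luciferase output in stably transfected Drosophila Schneider cells, with compound added 1 hr before 700 uM copper sulfate induction and a 20 hr ambient-temperature incubation.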
An asterisk follows results filed as active; ? = inconclusive; nt = not tested or not shown; [ ] = dose if it differs, or a comment. Unless noted, the call rests on the fitted dose curve; in most records, active means well fitted curve in the direction sought with a large enough effect; inconclusive means small, poorly fitted or top-dose-only effect, or another doubt; inactive means no such curve, though single readings can be large; an effect the other way counts as inactive or inconclusive. Unless noted, on the % scale 0 is the no-effect control and ±100 the full control effect; potency means the concentration at half of the fitted maximal effect.

SMILES | PLK1 PBD inh | Gal4-VP16 FLuc | ALDH1A1 block | Sfp inh | RORgamma inh
O=C1CC(SCc2nc3ccccc3[nH]2)C(=O)N1c1cccc(F)c1 (centres undefined) | -21% | 14µM* | 13µM* | ? | 10µM*
Cc1c(Cl)cccc1-n1c(-c2cccnc2)n[nH]c1=S | -5% | -2% | 3% | ? | -8%
COc1ccc(NC(=S)NNC(=O)COc2ccc(Cl)cc2Cl)cc1 | -27% | -7% | 7% | -10% | ?
O=C(Cn1cnc2sc3c(c2c1=O)CCCC3)NCC(=O)Nc1c(F)cccc1F | 34µM* | -9% | nt | -21% | 8%
COc1ccccc1N1CCNC(C)C1=O (centres undefined) | 8.4µM* | 5% | nt | 1% | 8%
CCCc1c(C(=O)N/N=C/c2ccncc2)nnn1-c1nonc1N | 1% | -4% | nt | 8% | 24%
O=c1[nH]c(SCCc2ccccc2)nc2c1CCC2 | -4% | nt | nt | nt | nt
O=C(COc1ccccc1)Nc1nnc(-c2ccc(Cl)cc2)o1 | -10% | 5.6µM* | nt | 6% | 7.1µM*
CC(C)CSc1ncc(-c2cccc(C(F)(F)F)c2)cn1 | 2% | -2% | 22µM* | -11% | 3%
Cc1cc(C(=O)C(C)Cl)c(C)n1Cc1ccco1 (centres undefined) | 21µM* | 11% | 7.1µM* | -8% | 38%
CC12CCC=CC1C(c1ccc3ccccc3c1Br)N(Cc1ccccc1)C2=O (centres undefined) | nt | -5% | nt | ? | -14%
CN(c1cccc(Cl)c1)S(=O)(=O)c1cccc(C(=O)Nc2nc3ccccc3[nH]2)c1 | 4% | 3.5µM* | 6% | 34% | 2.8µM*
O=C(/C=C/c1ccc(O)c(O)c1)OC1C(O)CC(OC(=O)/C=C/c2ccc(O)c(O)c2)(C(=O)O)CC1O (centres undefined) | 1% | -17% | 4% | 45µM* | -25%
Cc1onc(-c2ccccc2Cl)c1C(=O)O/N=C(\N)c1ccc([N+](=O)[O-])o1 | -5% | -27% | 13µM* | 2% | 0%
O=C(NNC(=S)Nc1cccc2ccccc12)c1cccc(Br)c1 | ? | ? | 4.5µM* | 11% | -34%
Cc1[nH]c2ccccc2c1/C=N\NC(=O)c1ccccc1Cl | 10% | nt | nt | nt | nt
COCCOC(=O)c1c(NC(=O)CN2CCc3ccccc32)sc(C(N)=O)c1C | 3% | 2% | 14µM* | ? | 29%
Nc1c(C(=O)NCc2ccco2)c2nc3ccccc3nc2n1CCc1ccc(F)cc1 | -18% | ? | ? | 25µM* | -19%
O=C(CSc1ncn[nH]1)Nc1ncc(C(F)(F)F)cc1Cl | -6% | 2% | -5% | 8% | 18%
CC1=CC(=O)C=C(C)C1=NOS(=O)(=O)c1ccccc1 | -26% | 18µM* | ? | -5% | 18µM*
CC(=O)c1cccc(OC(=O)c2ccccc2)c1 | -1% | nt | nt | nt | nt
O=C(C=Cc1ccccc1Cl)c1ccccc1 | -16% | nt | nt | nt | nt
O=C(Nc1ccccc1)N1CCCC2(CCN(C(=O)c3cc(C(F)(F)F)cc(C(F)(F)F)c3)CC2)C1 | nt | -2% | 5% | 14% | -7%
COCCN(C(=S)Nc1ccccc1C)C(C)c1cccs1 (centres undefined) | -9% | ? | 3% | 0% | ?
CCN(Cc1nc2ccccc2c(=O)[nH]1)Cc1cc(=O)oc2cc(OC)ccc12 | -8% | 16µM* | ? | -2% | 14µM*
SMILES | PLK1 PBD inh | Gal4-VP16 FLuc | ALDH1A1 block | Sfp inh | RORgamma inh
Cn1c(SCC(=O)c2ccc3c(c2)OCCO3)nnc1C(F)(F)F | -2% | -14% | 22µM* | -14% | 11%
CCN(CC)C(=O)c1sc(NC(=O)c2cc(-c3ccc(C)s3)nc3ccccc23)c(C(=O)OC)c1C | 15µM* | -1% | ? | 13µM* | 15%
CCN(C(=O)COC(=O)CCOc1ccc(C(C)(C)C)cc1)c1c(N)n(Cc2ccccc2)c(=O)[nH]c1=O | -5% | nt | nt | nt | nt
O=C1NC2(CCCCC2)Oc2ccccc21 | -3% | -24% | 16µM* | 10% | 13%
Cc1c(CCC(=O)O)c(=O)oc2cc3oc4c(c3cc12)CCCC4 | -10% | ? | nt | 7% | ?
Cc1ccc(NC(=O)CSc2nnc(-c3ccccc3C)o2)cc1C | -14% | ? | 1% | 5% | 14µM*
CCc1ccccc1NC(=S)N(CCOC)C(C)c1ccco1 (centres undefined) | 4% | -5% | nt | 11% | 13µM*
CCCCCC(=O)N1C[C@@H](n2cc(C3CC3)nn2)[C@H](O)C[C@@H]1c1ccc(Cl)cc1 | 3% | nt | nt | nt | nt
O=c1oc2cc(Oc3c([N+](=O)[O-])cc(C(F)(F)F)cc3[N+](=O)[O-])ccc2c2c1CCCC2 | ? | 6% | ? | 2% | 8%
CCCCOc1ccc(C(O)(CC)CCN2CCOCC2)cc1 (centres undefined) | -8% | 0% | 7.9µM* | 6% | -34%
Cc1sc2ncnc(SCC(=O)N3CCCCC3)c2c1C | -2% | -1% | nt | 3% | 23%
CCOC(=O)c1c(NC(=O)C2CCCO2)sc(C)c1C (centres undefined) | -8% | -9% | 14µM* | -4% | 1%
CC(C)(C)c1cn(-c2ccc(Cl)cc2)c(=S)[nH]1 | -4% | 5.6µM* | 9% | 6% | 4.5µM*
COCCNC(=O)C1CCCN(C(=O)COc2ccc(C(C)(C)C)cc2)CC1 (centres undefined) | -4% | nt | nt | nt | nt
N#C/C(=C1\CCCN1)c1ccc2ccccc2n1 | -1% | 2% | 8% | 4% | -10%
O=C(Cn1c(=O)oc2cc(S(=O)(=O)N3CCCC3)ccc21)N1CCc2ccccc2C1 | -18% | -4% | 11µM* | -4% | 20%
COc1ccc(NC(=O)C2c3ccccc3OCC(=O)N2Cc2ccco2)cc1 (centres undefined) | -13% | nt | nt | nt | nt
CCC/C(=N/NC(=O)c1nnn(-c2nonc2N)c1CN1CCCCC1)c1ccccc1 | 27µM* | nt | nt | nt | nt
COc1cc2nc(N3CCN(C(=O)C4COc5ccccc5O4)CC3)nc(N)c2cc1OC (centres undefined) | -4% | ? | ? | 56µM* | 12%
CC(=O)OCC1OC(n2cnc3c(Cl)nc(Cl)nc32)C(OC(C)=O)C1OC(C)=O (centres undefined) | nt | -3% | ? | 10% | -25%
O=C(C1=C[C@H](C2CCCCC2)C[C@H](OCc2ccc(CO)cc2)O1)N1CCN(Cc2ccccc2)CC1 | -27% | -18% | 14µM* | -13% | 35%
CC(=O)C1=C(C)NC(SCc2cccc3ccccc23)=C(C#N)C1c1ccco1 (centres undefined) | -7% | 4% | ? | 50µM* | 17%
O=C(c1ccc(NC(=S)NCc2ccco2)cc1)N1CCCCC1 | -16% | 16% | 22µM* | ? | 25%
Fc1ccc(C2CCCN2Cc2nc(CC3CC3)no2)cc1 (centres undefined) | -2% | -12% | 6% | 21% | 8%
CC(Sc1ccccc1F)C(=O)Nc1ccc2c(c1)OCCO2 (centres undefined) | -11% | nt | nt | nt | nt
COc1ccccc1NC(=S)N/N=C1\CC(C)(C)Oc2ccc(O)cc21 | 1% | ? | ? | 38% | ?
